According to PubChem BioAssay AID588726 (The Scripps Research Institute Molecular Screening Center, 2011):
Hit rate of the full screen: of about 360,000 compounds, about 8,200 (2.3%) were called active. Rule as the data show it: active = inhibition above about 27%; inactive = the rest. The list comes from a sample in which actives are over-represented; it also holds similar structures and randomly drawn compounds.

target: Fructose-bisphosphate aldolase (Mycobacterium tuberculosis (strain ATCC 25618 / H37Rv)) (UniProt P9WQA3); experiment: M. tuberculosis aldolase activity blockers – biochemical, fluorescence, strain H37Rv, primary screen (AID 588726);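 also: 0% = vehicle and 100% = reference inhibitor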; conditions: purified M. tuberculosis FBA, fluorescence read-out, at 1 µM, hits give high values
Sequence (P9WQA3 whole entry, looked up): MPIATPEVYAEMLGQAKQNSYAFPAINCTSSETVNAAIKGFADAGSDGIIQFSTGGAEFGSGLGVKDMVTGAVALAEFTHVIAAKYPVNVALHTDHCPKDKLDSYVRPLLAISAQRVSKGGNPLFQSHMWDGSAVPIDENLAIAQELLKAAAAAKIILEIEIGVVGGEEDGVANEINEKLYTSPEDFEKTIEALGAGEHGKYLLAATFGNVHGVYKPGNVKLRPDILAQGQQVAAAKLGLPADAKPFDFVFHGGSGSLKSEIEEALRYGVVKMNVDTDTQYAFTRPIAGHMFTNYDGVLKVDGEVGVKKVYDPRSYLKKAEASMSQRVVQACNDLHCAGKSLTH

| Compound | inhibition |
| --- | --- |
| O=C(Nc1ccc2c(c1)OCCO2)C1CCCC1 | -2.43% (inactive) |
| Cc1nc(SC(C)C)[nH]c(=O)c1Cc1ccccc1 | 0.91% (inactive) |
| Oc1c(Cl)cc(Cl)c(Cl)c1Cc1c(O)c(Cl)cc(Cl)c1Cl | 0.15% (inactive) |
| CC(C)(C)c1ccc(/C=C/C(=O)NCCCn2ccnc2)cc1 | 1.36% (inactive) |
| Cc1cc(C(C)(C)C)cc(S(=O)(=O)Nc2ccc(C(=O)O)cc2)c1C | -1.68% (inactive) |
| COc1ccc(-c2coc3c(C(=O)NC(C)C)cccc23)c(C)c1 | -2.36% (inactive) |
| CCCCc1nc(NCc2ccccc2)c(C#N)c2c1CCCC2 | 0.15% (inactive) |
| CCOc1c2ccc(C(=O)NCc3ccc(OC(F)(F)F)cc3)cc2nn1C | 44% (active) |
| CC(C)(C)NS(=O)(=O)c1ccc(NC(=O)C2CCCO2)cc1 (stereo not given) | 0.12% (inactive) |
| COc1ccc(CCNS(=O)(=O)c2ccc(F)cc2)cc1OC | 0.71% (inactive) |
| COc1ccc(NC(=O)c2cc3nc(-c4ccccc4)cc(C)n3n2)cc1OC | 1.45% (inactive) |
| COC(=O)c1cc(OC)c(OC)cc1NC(=O)C1CCCO1 (stereo not given) | 15.2% (inactive) |
| O=C(Cn1cnc([N+](=O)[O-])n1)NCCc1ccccc1 | 0.01% (inactive) |
| CNS(=O)(=O)c1cccc(C(=O)NC2CCCc3ccccc32)c1 (stereo not given) | 5.34% (inactive) |
| COc1ccc(C(=O)N2CCCN(C)CC2)c(OC)c1 | 1.38% (inactive) |
| O=C1NCC(Nc2ccccc2)C(=O)N1 (stereo not given) | -2.44% (inactive) |
| FC(F)(F)c1ccccc1Cc1c(-c2ccccc2)nc2c3ccccc3ccn12 | 5.62% (inactive) |
| CCN1CCCC1CNC(=O)c1ccc2c(c1)NC(=O)/C(=C\c1ccccc1F)S2 (stereo not given) | -6.09% (inactive) |
| O=C(NCCN1CCOCC1)c1cc(-c2cccs2)nc2ccccc12 | 67.9% (active) |
| O=C(CNC(=O)[C@@H]1Cc2ccccc2CN1)NC1CCCCC1 | 0.53% (inactive) |

| Compound | inhibition |
| --- | --- |
| CCSc1nc(=S)n(CC)c(C)c1C(C)=O | -0.42% (inactive) |
| O=C(c1ccccc1)c1cc(-c2ccccn2)c(N2CCOCC2)s1 | -4.69% (inactive) |
| CC(C)CN1CCNC(=O)C1CC(=O)N(C)CC1CCOCC1 (stereo not given) | 91.2% (active) |
| CC(C)(C)c1ccc(C(=O)NCC(=O)OCN2C(=O)c3ccccc3C2=O)cc1 | -0.24% (inactive) |
| COc1cc(/C=C/C2=CC(C)(C)NC(=S)N2)cc(OC)c1OC | -5.13% (inactive) |
| CCc1cc(=O)oc2cc(C)cc(OC(C)C(=O)O)c12 (stereo not given) | 176% (active) |
| CCOC(=O)c1c(C)[nH]c(C(=O)COc2ccc3c(c2)OCO3)c1C | 6.18% (inactive) |
| O=C(O)CSc1nccn1-c1cccc(Cl)c1 | 3.31% (inactive) |
| Cc1noc(C)c1COc1ccc2ccc(=O)oc2c1 | 28.6% (active) |
| CCn1nc(C)cc1C(=O)N1CCCC(C(=O)c2cccc(OC)c2)C1 (stereo not given) | -1.49% (inactive) |
| Oc1ccc(Br)cc1C=Nc1ccc2[nH]ncc2c1 | 39.7% (active) |
| COc1ccc(C(=O)/C=C/Nc2ccccn2)cc1 | 4.41% (inactive) |
| COc1ccccc1CN(C)C(=O)c1cc2ccccc2o1 | 2.4% (inactive) |
| COc1cccc(CCNC(=O)COc2cccc3c2OC(C)(C)C3)c1 | -1.69% (inactive) |
| Cc1nn(-c2ncccn2)c2c1C(=O)CC(C)(C)C2Br (stereo not given) | 4.4% (inactive) |
| Cc1sc2nc(-c3ccccc3F)oc(=O)c2c1C | -0.79% (inactive) |
| Clc1ccc(CSc2nnc([C@@H]3CCCN3)o2)cc1 | 4.22% (inactive) |
| Cc1cc(Br)ccc1SCC(=O)OCC(=O)NCc1ccc2c(c1)OCO2 | -1.37% (inactive) |
| COc1ccc(N2CC(C(=O)NCCS(=O)(=O)N3CCN(c4ccccc4)CC3)CC2=O)cc1 (stereo not given) | -1.82% (inactive) |
| CCN(CC)c1ccc([N+](=O)[O-])cc1C(=O)O | -17.9% (inactive) |

| Compound | inhibition |
| --- | --- |
| COC(=O)c1cn(C(=O)c2ccc(Cl)cc2)c2ccccc12 | -0.26% (inactive) |
| Cc1c(C)c2ccc(OCC(=O)N3CCC(C(=O)O)CC3)c(C)c2oc1=O | 119% (active) |
| O=C(Nc1ccccc1Cl)/C(Cl)=C(\Cl)S(=O)c1ccccc1 (stereo not given) | -3.21% (inactive) |
| NC(=O)CC[C@@H]1NC(=O)[C@@H]2CCCN2C(=O)c2cc([N+](=O)[O-])cc(F)c2NCCC[C@@H](C(N)=O)NC1=O | -3.88% (inactive) |
| Cc1cc(C)cc(NC(=O)N2CCC(NC(=O)c3ccc(F)cc3)CC2)c1 | -6.06% (inactive) |
| CCOCCCNC(=O)c1cn(CC(C)C)c(=O)c2c1c1ccccc1n2C | 25.3% (inactive) |
| COc1ccccc1N(CC(=O)N/N=C(\C)c1ccccc1O)S(=O)(=O)c1ccc(C)cc1 | 2.36% (inactive) |
| O=C(NCc1cccnc1)Nc1cccc(NC(=O)NCc2cccnc2)c1F | 2.23% (inactive) |
| CCCCCC(=O)Nc1ccc(-c2cn3cccnc3n2)cc1 | 131% (active) |
| CC(C)NS(=O)(=O)c1ccc(CCC(=O)N2CCOCC2)cc1 | 0.26% (inactive) |
| CN(C)c1ccc(/C=N/NC(=O)C(O)c2ccc(Br)cc2)cc1 (stereo not given) | 39.7% (active) |
| CN1OC(COC(=O)c2ccc(Cl)cc2)CC1c1ccccc1 (stereo not given) | 0.19% (inactive) |
| COc1ccc2[nH]c3c(C)c4cc[n+](C)cc4c(C)c3c2c1 | -3.24% (inactive) |
| Cc1ccc(NS(=O)(=O)c2cccs2)cc1S(=O)(=O)N1CCCCCC1 | -1.86% (inactive) |
| COc1ccc(CCN(Cc2cc3cccc(C)c3[nH]c2=O)C(=O)N2CCCC2)cc1OC | 0.64% (inactive) |
| C=CCc1c(C)nc2cc(-c3ccccc3)[nH]n2c1=O | 33.2% (active) |
| Cc1cc(=O)oc2c(C)c(OCC(=O)NCCN3CCOCC3)ccc12 | 16% (inactive) |
| Cn1c(-c2ccc(C(=O)c3ccccc3)s2)nc2ccccc21 | 1.32% (inactive) |
| Cc1ccc(C)c(S(=O)(=O)N2CC(=O)Nc3ccccc32)c1 | 31.2% (active) |
| COC(=O)NNC(=O)C1CCC(C)CC1 (stereo not given) | 1.9% (inactive) |
